Shown is part of a subset that was picked to be rich in hits.
TTR transcr act – increases transthyretin transcription | SH-SY5Y TTR promoter Gaussia luciferase, luminescence; 100% = recombinant luciferase protein wells | activation, % at 16.7 µM | actives 1.3% (n = 92,000) | AID 1117267;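 active = activation above the mean of all tested compounds plus 3 SD, cut at about 9.5% in these data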;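 also: cells exposed to compounds for one day before reading; 0% = median of all test compound wells on the plate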
TTR inh HuH7 – HuH7 TTR transcription inhibition, counter-screen; actives 4% (n = 1,100); shares compounds with TTR transcr act; inhibition, % at 16.7 µM; HuH7 TTR promoter-Gaussia luciferase reporter, luminescence;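 active = average inhibition above the solvent-only control wells' mean plus 3 SD, cut at about 15% in these data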;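 also: 0% = cells with DMSO only and 100% = cells with inhibitor control FD; inhibitors lower well luminescence so higher value means more inhibition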
TTR act confirm – confirmation of human transthyretin transcription activators | shares compounds with TTR transcr act | AID 1117280 | SHSY5Y TTR promoter Gaussia luciferase, luminescence; 100% = purified Lucia enzyme wells, no cells | 1,100 tested, under 10 active | activation, % at 16.7 µM;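 active = mean activation above a set limit taken from the earlier primary screen, cut at about 11% in these data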;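 also: 0% = DMSO-treated cells and 100% = recombinant Lucia luciferase without cells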
The depositor's hits bear a star.

SMILES	TTR transcr act	others
CC(C(=O)OCC(=O)NC1CCCC1)N1C(=O)c2ccccc2C1=O (stereo not drawn)	1
COCCNC(=O)C1Cc2c(-c3ccc(NC(C)=O)cc3)ccnc2O1 (stereo not drawn)	-1
O=C(Nc1ccccc1)Nc1csc2ccccc12	-1
N#Cc1cc(-c2cccc(Cl)c2)c[nH]c1=O	13*
COc1ccccc1C(=O)NC1CCCCN(Cc2ccc(C)cc2)C1=O (stereo not drawn)	3
COc1ccc(NC(=O)CSc2nc3c(c(=O)n2-c2ccc(F)cc2)SCC3)c(OC)c1	15*	TTR inh HuH7=-10;TTR act confirm=0
O=C(CNC(=O)c1[nH]cnc1C(=O)N[C@@H](Cc1ccccc1)C(=O)OCc1ccccc1)OCc1ccccc1	5
CC(C)(C)OC(=O)CNC(=O)c1nc[nH]c1C(=O)N1CCN(c2ccccc2)CC1	3
CCOc1ccccc1/C=C/c1cc(C(=O)O)c2ccccc2n1	35*	TTR inh HuH7=-20;TTR act confirm=1
Cc1ccccc1C(=O)N1CCC[C@H]1C(=O)N1CCC[C@H]1C(=O)NCc1ccccn1	14*	TTR inh HuH7=-5;TTR act confirm=-1
Cc1cc(NC(=O)C2CC2)ncc1NC(=O)c1ccccn1	2
Nc1cc(C(=O)OCC(=O)NNC(=O)c2ccccc2F)ccc1Cl	4
CC(C)(C)OC(=O)N1c2ccccc2[C@]2(N3CCCC3)C[C@H](C(=O)O)N(C(=O)OC(C)(C)C)[C@H]12	2
CCOc1ccc(NS(=O)(=O)c2ccc3[nH]c(=O)oc3c2)cc1	2
O=C(OCc1cn(Cc2ccc(C(F)(F)F)cc2)nn1)N1CCCC1	-1
Cc1cccc(C(=O)N[C@@H]2CC[C@@]34CCCN3C(=O)CCC[C@H]4[C@H]2C)c1	0
CC(=O)c1cc(-c2ccc(Cl)c(Cl)c2)c(=O)n2c1CCC2	0
O=C(NC1CCCCN(Cc2ccc(Cl)cc2)C1=O)c1ccc(F)c(F)c1 (stereo not drawn)	7
CCC[C@H]1[C@@H](OC(=O)NCc2ccc(Cl)c(Cl)c2)CC[C@@]23CCCN2C(=O)CCC[C@@H]13	-3
C[C@H]1[C@@H](N)CC[C@@]23CCCN2C(=O)CCC[C@@H]13	0
O=C1CCC(NC(=O)Cc2ccccc2)C(=O)N1 (stereo not drawn)	0
O=C(NCc1cccs1)NC1CCCCC1	1
Cc1cccc(NC(=O)CSc2nnc(NC(=O)c3ccco3)s2)c1	11*	TTR inh HuH7=-29;TTR act confirm=3
COc1ccc(/C=C/C(=O)OCc2csc(-c3ccccc3)n2)cc1OC	-1
Cc1cc([N+](=O)[O-])nn1CC(=O)Nc1ccc(F)cc1	1
SMILES	TTR transcr act	others
O=C(COc1ccccc1)N1CCN(c2ccccc2)CC1	2
O=C(C[C@H]1C[C@H]2c3cc(NC(=O)CC4CC4)ccc3O[C@H]2[C@H](CO)O1)NCc1ccccc1F	-1
CCCCCn1nnnc1C1(C)CSCC(=O)N1Cc1ccco1 (stereo not drawn)	8
COC(=O)[C@]12C[C@H](CC(=O)N3CCCCC3)C(=O)N(Cc3ccc(Cl)cc3Cl)C1=C[C@H](C1CCCC1)O[C@@H]2C	-1
COCC(=O)Nc1cc(=O)n(C)c(=O)n1C	11*	TTR inh HuH7=-1;TTR act confirm=-1
CC[n+]1c(C)sc2c(C)cc(C)cc21	26*	TTR inh HuH7=-3;TTR act confirm=0
O=C(OCC#CCSc1nnc(-c2cccc3ccccc23)o1)C1CCCC1	2
COc1ccc2[nH]c3c(c2c1)CCN[C@]31C(=O)N(Cc2ccccc2)c2ccccc21	1
CCCC1CCC2(CC1)CCC2OC(=O)Nc1ccccc1C (stereo not drawn)	7
C#CCNC(=O)C[C@H]1C(=O)N(CCCOC)C2=CCCC[C@@]21C(=O)OCC	3
Cc1cc(C)c(C#N)c(SCC(=O)N2CCN(Cc3ccccc3)CC2)n1	-3
COc1ccc(CNC(=O)OC2CC3CC2[C@H]2CCCCN2C3)cc1 (stereo partly drawn)	-1
CN(C)c1ccc(C(C(=O)NC2CCCCC2)N(Cc2ccco2)C(=O)c2snc(C(N)=O)c2N)cc1 (stereo not drawn)	11*	TTR inh HuH7=7;TTR act confirm=-1
N#CC1=C(N)NC(=S)C(C(N)=O)C1c1ccccc1F (stereo not drawn)	12*	TTR inh HuH7=-25;TTR act confirm=0
CCCCN1CCCOc2cc(Br)ccc2S1(=O)=O	0
CCn1nnc(C(=O)O)c1C(=O)O	9.9*	TTR inh HuH7=-9;TTR act confirm=-1
COC(=O)[C@]12C[C@H](CC(=O)NCc3ccc(OC)c(OC)c3)C(=O)N(CCc3ccc(OC)c(OC)c3)C1=C[C@H](COCc1ccccc1)O[C@@H]2C	0
O=c1[nH]c2cc3c(cc2cc1C(c1nnnn1Cc1ccccc1)N1CCCc2ccccc21)OCO3 (stereo not drawn)	0
Nc1ncnc(N2CCOCC2)c1N	0
COC(=O)[C@]12C[C@H](CC(=O)NCCC(C)C)C(=O)N(Cc3cccc4ccccc34)C1=C[C@H](COCc1ccccc1)O[C@@H]2C	0
CN(C)C(=O)c1ccc(OCC(F)(F)F)nc1	13*	TTR inh HuH7=-9;TTR act confirm=-1
COC(=O)C[C@H]1CC[C@@H]2[C@H](COc3ccc(NC(=O)c4cccc(Cl)c4)cc3C(=O)N2C)O1	3
OCc1nc2ccccc2n1CC(O)Cn1ccc2ccccc21 (stereo not drawn)	-5
O=C(COC(=O)c1ccc(Cl)nc1)Nc1cc(S(=O)(=O)N2CCCCC2)ccc1Cl	-1
CC(C)NC(=O)c1cc2n(n1)C(C(F)(F)F)CC(c1ccco1)N2 (stereo not drawn)	0
SMILES	TTR transcr act	others
O=c1c2c3c(sc2n(CCN2CCOCC2)c(=O)n1C1CCCCC1)CCCCC3	1
CC(C)CN1CCNC(=O)C1CC(=O)NCCc1cnn(-c2ccccc2)c1 (stereo not drawn)	13*	TTR inh HuH7=-12;TTR act confirm=-1
O=C(O)CNC(=O)C1(N2C(=O)c3ccccc3C2=O)CCCC1	0
COC(=O)c1ccc(Cn2ccc3ccc(-c4ccc5ccn(C(=O)C6CCCCC6)c5c4)cc32)cc1	4
c1ccc(-c2nc(N3CCOCC3)c3ccccc3n2)nc1	-2
CCCCn1nc2cc(C(=O)NC3CCc4ccccc43)ccc2c1OCC (stereo not drawn)	1
CC(=O)c1ccc(-c2cc(C(C)=O)c3n(c2=O)CCC3)cc1	1
Cc1nc(NS(=O)(=O)c2ccccc2)sc1C(=O)N/N=C/c1ccccc1	0
COc1cccc(OC)c1NC(=O)OCCN1CCCC12CCC(c1ccccc1)CC2 (stereo not drawn)	1
CCC(C(=O)NCc1ccccc1)n1c(-c2cccs2)nc2ccccc21 (stereo not drawn)	11*	TTR inh HuH7=-6;TTR act confirm=2
CCCC(=O)OCC(=O)Nc1ccccc1C#N	2
O=C(Cc1ccc(F)cc1)NC1CCSC1=O (stereo not drawn)	2
Cc1ccc(CN2C(=O)N/C(=C\c3ccc(-c4ccc(C(=O)O)cc4C)o3)C2=O)cc1	11*	TTR inh HuH7=-18;TTR act confirm=0
O=C(COC(=O)c1ccc(O)cc1)Nc1ccc(N2CCCCC2)cc1	3
O=C(N/N=C/c1cccnc1)c1ccco1	2
O=C(COc1ccc(F)c(Cl)c1)N[C@H]1CCCN(CC2CC2)C1	0
CC(=O)c1ccc(NC(=O)CCc2c(C)nn(-c3ccc(N4CCOCC4)nn3)c2C)cc1	-2
Cc1cc2c(s1)c1cnn(Cc3cc(F)c(F)cc3F)c(=O)c1n2C	-2
COC(=O)C12CCCN1C1C(=O)N(Cc3ccc(C(N)=O)cc3)CC1C2 (stereo not drawn)	-1
